Results on 40 compounds are retold here after PubChem BioAssay (NCI).

Several values for one entry are separate records, joined by “and”; a condition that tells them apart may be missing. Equal values may be shown once. The panel holds about 83,000 compounds, 20% with a hit somewhere; the sample as a whole holds those more often.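 Assay: single dose, 48 h. Readout: percent growth (0 = no net growth; negative = cell death). Active: <10.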 Values without a mark were called inactive. Activity calls are given as the source filed them.

The experiment has as its system MDA-MB-468 breast. Kind of experiment: NCI-60 one-dose screen, 48 h (100 = growth as untreated, 0 = no growth, -100 = all killed). Particulars: 10 µM unless noted.
As to `Cn1cc(-c2cc(N)n3nc(-c4cn(C)c5ccc(F)cc45)cc3n2)c2cc(F)ccc21`, the growth was 12.3%. In the case of `COc1cc(NC(=O)c2cc(O)c(CC=C(C)C)c(O)c2)cc2c1O[C@]1(C)CC[C@@H](O)C(C)(C)[C@H]1C2`, the growth was 30.8%.

With `O=c1[nH]cnc2c1ncn2C1OC(CO)C(O)C1O` (stereo not given), the growth was 123% and 113% and 111%. Take `CCNCCNc1cc(C2CCCC2)c(C#N)c2nc3ccccc3n12`: the growth was -25.5% (active). As to `CN1C(=O)N(C)C2C1NN=c1s/c(=C\c3ccc(C(F)(F)F)cc3)c(=O)n12` (stereo not given), the growth was -2.71% (active). Turning to `Cc1cc(C(c2ccccc2)c2ccccc2)ccc1NS(=O)(=O)c1ccccc1`, the growth was 111%. Turning to `CCN1C(=O)N(CC)C2C1NC(=S)N2/N=C/c1ccc(OC)cc1` (stereo not given), the growth is 26.8%. With `Cc1nn(-c2ccc(Cl)cc2)c(=O)n1CCN1CCOCC1`, the growth is 90.3%. For the compound `O=C(Nc1ccc(Oc2cccc(F)c2)c(Cl)c1)c1cnccn1`, the growth is 0.0833% (active). As for `O=C(Nc1ccc(-n2ccc3c(NC(=O)c4ccccc4)nccc32)cc1)Nc1cccc(C(F)(F)F)c1`, the growth was 15.5%. As for `Cc1cc2nc3c4cc(Cl)ccc4n(CC(=O)NCCN(C)C)c3nc2cc1C`, the growth was 60.6%. As for `C#CCOc1ccc2ncnc(Nc3cccc(NC(=O)C=C)c3)c2c1`, the growth was 41.6%. Then `COC12C=C/C(=C(/C(=O)OCc3ccncn3)C(=O)CCCCCCCCC3(OC)C=C/C(=C(/C(=O)OCc4ccncn4)C(=O)CCCCCCCC1)O3)O2`, with -45.5% (active); and `O=C(Nc1cccc2c(O)c(N=Nc3ccc(S(=O)(=O)Nc4nccs4)cc3)cc(N=Nc3ccc(S(=O)(=O)Nc4nccs4)cc3)c12)C(Cl)Cl`, with 7.35% (active); and `O=C(CSc1nc2ccccc2c(=O)n1-c1ccc(Cl)cc1)N/N=C/c1ccc(Oc2ccc(Cl)cc2)cc1`, with -18.6% (active). In the case of `CCOC(=O)c1c(C)nc2c(c1N)/C(=C/c1ccc(OC)cc1)C(=O)N2Cc1ccccc1` it was 66.7%; in that of `COc1ccccc1NC(=O)C1CC(c2ccc(F)cc2)=NO1` (stereo not given), 99.7%. For `COC(=O)[C@]12CC[C@@H](C)[C@H](C)[C@@H]1C1=CC[C@@H]3[C@@]4(C)CC(=O)[C@H](O)[C@@]5(C)COC(=C45)C[C@@]3(C)[C@]1(C)CC2`, the growth is -83.9% (active). Regarding `COc1cc2cc(Oc3ccc(NC(=O)Nc4ccc(Cl)c(C(F)(F)F)c4)cc3)c(C)nc2cc1OCCN1CCOCC1`, the growth was -13.5% (active). On to `c1ccc(Nc2nc(-c3ccccn3)cs2)nc1`, for which the growth was -14.6% (active). Then `Cn1ccc2c3c(ccc21)CC3=O`, with 106%; and `OC(c1cc(-c2ccc(C(F)(F)F)cc2)nc(-c2ccc(C(F)(F)F)cc2)c1)C1CCCCN1` (stereo not given), with -85.1% (active). Then `COc1ccc(F)c(F)c1C(=O)c1cnc(NC2CCN(S(C)(=O)=O)CC2)nc1N`, with -59.4% (active); and `CCC(O)CC(CC)CO` (stereo not given), with 113%. For `Cc1nc2c(=O)[nH]c(=S)[nH]c2[nH]c1=O`, the growth is 107% and 111%. In the case of `COc1ccc2[nH]c(C(=O)N3CCN(C(=O)OCc4ccc5c(Cl)cc(Cl)c(O)c5n4)CC3)cc2c1` it was -76.5% (active). Consider `CCCCC(CCc1ccc([N+](=O)[O-])cc1)(C(C)=O)C(=O)OCC` (stereo not given), for which the growth is 83.8%. With `COc1ccc(-c2nc3sccn3c2-c2ccnc(NCCCNS(=O)(=O)c3ccc(F)cc3)n2)cc1`, the growth was 6.78% (active).

With `CCCCCCNCc1cc(C(C)(C)C)cc(CNCCCCCC)c1O`, the growth is -89.8% (active). Then `O=C1c2c(c(=O)[nH]c3ccccc23)CCN1Cc1ccccc1`, with 101%; and `Oc1ccc(OCCOc2ccc(O)cc2)cc1`, with 94.6%. Take `O=C1NC(=C(Cl)Cl)/C(=N/S(=O)(=O)N2CCC(C3(C(F)(F)F)N=N3)CC2)N1`: the growth was 32.7%. In the case of `c1ccc(C(NC2CC3CCC2C3)c2ccccc2)cc1` (stereo not given) it was 96.8%; in that of `CCN(CC)c1ccc(/C=N/NC(=O)Cc2ccc(Nc3ccnc(C(F)(F)F)c3)cc2)c(O)c1`, 26.1%. As to `O=C1/C(=C/c2ccccc2)SC(=Nc2ccccc2)N1Nc1ccccc1`, the growth was 1.39% (active).

`CN1CCN(C(=O)/C=C/c2ccc([N+](=O)[O-])o2)CC1`: the growth was 77.4%.

As to `Cc1ccc(N=c2nc3sc4c(C)ccc(C)c4n3c(N)c2C#N)cc1`, the growth is 115%. As to `NC(N)=NN=c1c(=O)c2ccccc2c1=O`, the growth is 106%.

As to `CSc1nc(N)c(CNC(C)c2ccccc2)c(=O)n1C` (stereo not given), the growth was 97.4%. As for `C[C@@H](C[C@H](CCO)c1cc(C(F)(F)F)cc(C(F)(F)F)c1)c1ccc2ccccc2c1`, the growth is 83.9%.
